Test results from the supplement of paper PMC8253809.
Values joined by “and” are separate entries in the source; they are usually repeats but may differ in a detail not shown here. Equal entries are not always repeated.

Legend:
Experiment in all cases: growth inhibition (% activity, log2 RLU normalised to DMSO / staurosporine); higher = more growth inhibition
Settings in all cases: 33 µM
[1] = test system: DIPGX29 (H3.3 K27M diffuse intrinsic pontine glioma line)
Summary of the method: (§1)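 The growth-inhibition value comes from CellTiter-Glo luminescence, log2-transformed, normalised per plate to % activity between solvent and positive control wells, and taken as the median over replicates. Treatment of pHGG cell lines and H9-derived neural stem cells with approved drugs was at a single final concentration of about 33 μM, in triplicate, for 7 days at 37 °C, 5% CO2.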

[2] = test system: DIPGX37 (H3.3 K27M diffuse intrinsic pontine glioma line)
Summary of the method: as §1

[3] = test system: DIPGX7 (H3.3 K27M diffuse intrinsic pontine glioma line)
Summary of the method: as §1

[4] = test system: DIPGX9 (diffuse intrinsic pontine glioma line)
Summary of the method: as §1

[5] = test system: HGGX39 (paediatric high-grade glioma line)
Summary of the method: as §1

[6] = test system: HGGX6 (H3.3 G34R paediatric high-grade glioma line)
Summary of the method: as §1

[7] = test system: HNSC
Summary of the method: as §1

[8] = test system: SUDIPGIV (diffuse intrinsic pontine glioma line)
Summary of the method: as §1

[9] = test system: SUDIPGVI (diffuse intrinsic pontine glioma line)
Summary of the method: as §1

[10] = test system: SUDIPGXIII (diffuse intrinsic pontine glioma line)
Summary of the method: as §1

| Compound | growth inhibition [1] | growth inhibition [2] | growth inhibition [3] | growth inhibition [4] | growth inhibition [5] | growth inhibition [6] | growth inhibition [7] | growth inhibition [8] | growth inhibition [9] | growth inhibition [10] |
| --- | --- | --- | --- | --- | --- | --- | --- | --- | --- | --- |
| CN(C)CCc1c[nH]c2ccc(CS(=O)(=O)N3CCCC3)cc12 | 1.96% | 3.12% | 1.45% | 1.71% | 2.56% | 3.04% | 1.98% | 0.896% | 3.66% | -0.309% |
| Cc1cnc(C(=O)O)c[n+]1[O-] | 1.49% | 2.38% | 1.7% | 5.6% | 1.15% | 2.68% | 3.09% | 1.14% | 1.26% | 0.57% |
| Nc1nc(NC2CC2)c2ncn([C@H]3C=C[C@@H](CO)C3)c2n1 | 1.7% | 3.27% | 1.17% | 1.56% | 3.46% | 3.46% | 0.755% | 2.42% | 3.29% | 0.173% |
| CC[C@@H](CO)NCCN[C@@H](CC)CO | -4.2% | -0.485% | -2.38% | -2.09% | -0.115% | -2.97% | -1.6% | -3.04% | -1.42% | -0.832% |
| Nc1nnc(-c2cccc(Cl)c2Cl)c(N)n1 | -0.42% | -0.569% | -0.114% | -0.0846% | 0.648% | 0.473% | 0.358% | -1.97% | 0.284% | 0.73% |
| NCCCC(O)(P(=O)(O)O)P(=O)(O)O | -0.387% | -3.88% | 0.704% | 0.583% | -0.159% | -0.423% | 1.02% | -0.208% | 1.59% | 0.669% |
| C=C[C@]1(C)C[C@@H](OC(=O)CSC(C)(C)CNC(=O)[C@H](N)C(C)C)[C@]2(C)[C@H](C)CC[C@]3(CCC(=O)[C@H]32)[C@@H](C)[C@@H]1O | 2.79% | 0.213% | 4.74% | 1.8% | 20.9% | 4.36% | 15.7% | 29.9% | 1.61% | 46.4% |
| C[C@]12CCC(=O)C=C1[C@@H]1C[C@@H]1[C@H]1[C@@H]3[C@@H]4C[C@@H]4[C@@]4(CCC(=O)O4)[C@@]3(C)CC[C@@H]12 | 0.956% | 1.46% | 0.0985% | 0.611% | 2.45% | 2.65% | 0.782% | 0.914% | 2.83% | 0.882% |
| CC(/C=C1\SC(=S)N(CC(=O)O)C1=O)=C\c1ccccc1 | -1.36% | -1.28% | -1.21% | 0.579% | -0.83% | -0.392% | -2.25% | -1.67% | -1.06% | 1.76% |
| CC1=CC(=O)c2ccccc2C1=O | 2.41% | 0.293% | 3.47% | 2.26% | 1.01% | 2.5% | 42.7% | 1.4% | 4.19% | -2.13% |
| CC(=O)OCC(CCn1cnc2cnc(N)nc21)COC(C)=O | -2.6% | -4.6% | -0.979% | -2.76% | -5.59% | -3.73% | 33.5% | -3.45% | -13% | 2.17% |
| CN(C)CCC(c1ccc(Br)cc1)c1ccccn1 (stereo not drawn) | -0.2% | 1.72% | 0.687% | 0.118% | 1.57% | -1.76% | 4.12% | -0.116% | -0.379% | 1.63% |
| O=C(c1ccc(OCCN2CCCCC2)cc1)c1c(-c2ccc(O)cc2)sc2cc(O)ccc12 | 8.18% | -0.349% | 22.3% | 1.84% | 6.41% | 7.69% | 1.59% | 0.509% | -4.3% | 2.77% |
| O=C(O)CSCC(=O)NC1CCSC1=O (stereo not drawn) | 0.54% | -0.388% | -0.264% | -0.495% | 0.576% | -1.19% | -1.48% | 0.118% | 1.47% | -6.51% |
| CO[C@H]1/C=C/O[C@@]2(C)Oc3c(C)c(O)c4c(O)c(c(/C=N/N5CCN(C6CCCC6)CC5)c(O)c4c3C2=O)NC(=O)/C(C)=C\C=C\[C@H](C)[C@H](O)[C@@H](C)[C@@H](O)[C@@H](C)[C@H](OC(C)=O)[C@@H]1C | 1.87% | 1.82% | 1.73% | 2.34% | 2.99% | 2.94% | 0.219% | -0.888% | 1.12% | 0.627% |
| NS(=O)(=O)c1cc2c(cc1Cl)NCNS2(=O)=O | -1.36% | -0.293% | -0.977% | 0.545% | 0.937% | -0.432% | -1.69% | -0.42% | 0.531% | 1.25% |
| COc1nc(C)nc(Cl)c1NC1=NCCN1 | -1.42% | -1.39% | -1.95% | -1.31% | 0.125% | -1.01% | -1.76% | -1.72% | -2.98% | -0.769% |
| COc1cc(NS(=O)(=O)c2ccc(N)cc2)nc(OC)n1 | 1.59% | 1.08% | 2.92% | 1.55% | 1.71% | 2.67% | 1.56% | 0.337% | 2.95% | -1.53% |
| CN(CCOc1ccc(NS(C)(=O)=O)cc1)CCc1ccc(NS(C)(=O)=O)cc1 | -2.77% | -1.46% | 0.833% | -2.46% | -2.37% | -1.41% | -6.33% | -2.75% | -13.8% | 0.844% |
| CC=CC1=C(C(=O)O)N2C(=O)[C@@H](NC(=O)[C@H](N)c3ccc(O)cc3)[C@H]2SC1 | -1.6% | 0.508% | -0.595% | 0.543% | -1.99% | 1.84% | -1.83% | -0.89% | 0.277% | -12.4% |

| Compound | growth inhibition [1] | growth inhibition [2] | growth inhibition [3] | growth inhibition [4] | growth inhibition [5] | growth inhibition [6] | growth inhibition [7] | growth inhibition [8] | growth inhibition [9] | growth inhibition [10] |
| --- | --- | --- | --- | --- | --- | --- | --- | --- | --- | --- |
| CCN(CC)CC(=O)Nc1c(C)cccc1C | 1.31% | 0.211% | 2.14% | 1.09% | 2.87% | 0.583% | 1.55% | 0.232% | 2.37% | 1.3% |
| CN[C@@H]1[C@H](O)[C@H](NC)[C@H]2O[C@@]3(O)C(=O)C[C@@H](C)O[C@H]3O[C@@H]2[C@H]1O | 1.24% | 1.47% | 0.532% | 2.81% | 1.18% | -0.547% | 3.02% | 0.676% | 2.4% | 0.316% |
| CC(C)[N+]1(C)[C@@H]2CC[C@H]1C[C@@H](OC(=O)C(CO)c1ccccc1)C2 (stereo partly drawn) | -0.758% | 3.5% | 0.48% | 0.945% | 1.73% | 2.16% | -1.56% | -0.725% | 2.4% | 0.743% |
| CCN(CC)CCNC(C(=O)OCCC(C)C)c1ccccc1 (stereo not drawn) | 2% | -0.0996% | 4.26% | 1.08% | 0.0597% | 0.247% | 74.6% | 1.14% | -6.42% | 2.01% |
| CN1[C@@H]2CC[C@H]1C[C@@H](OC(c1ccccc1)c1ccccc1)C2 | 4.24% | -1.03% | 6.35% | 2.77% | 6.58% | 5% | 9.97% | 2.1% | 3.58% | 0.606% |
| CN(C)c1nc(N(C)C)nc(N(C)C)n1 | -3.35% | -1.75% | -1.42% | -3.04% | -3.6% | -3.16% | -5.97% | -3.04% | -2.53% | -0.234% |
| Cc1c(-c2ccc(O)cc2)n(Cc2ccc(OCCN3CCCCCC3)cc2)c2ccc(O)cc12 | 22.4% | 0.0572% | 20.3% | 1.94% | 8.64% | 16.4% | 26.1% | 18.8% | -5.95% | 1.05% |
| Cc1cn([C@@H]2C[C@@H](O)[C@H](CO)O2)c(=O)[nH]c1=O | 0.778% | -0.0219% | 0.328% | -2.07% | -0.771% | -3.82% | 1.03% | -0.72% | -10.2% | -2.27% |
| CCc1c2c(nc3ccc(OC(=O)N4CCC(N5CCCCC5)CC4)cc13)-c1cc3c(c(=O)n1C2)COC(=O)[C@]3(O)CC | 6.04% and 11.2% | 2.87% and 1.26% | 5% and 16.3% | 7.83% and 32.1% | 13.7% and 30.1% | 7.49% and 10.4% | 55.3% and 54.4% | 49.3% and 46.9% | 1.04% and 3.21% | -12% and 3.28% |
| O=C1CN2Cc3c(ccc(Cl)c3Cl)N=C2N1 | -0.095% | -0.968% | -0.492% | 0.847% | 3.51% | 9.62% | -2.73% | -0.36% | 0.709% | -4.79% |
| CO[C@H]1C(=O)[C@]2(C)[C@@H](OC)C[C@H]3OC[C@@]3(OC(C)=O)[C@H]2[C@H](OC(=O)c2ccccc2)[C@]2(O)C[C@H](OC(=O)[C@H](O)[C@@H](NC(=O)OC(C)(C)C)c3ccccc3)C(C)=C1C2(C)C | 6.45% | 5.31% | 8.93% | 18.4% | 26.1% | 12.9% | 70.7% | 22.5% | 3.28% | 2.32% |
| C[C@]12CC[C@@H]3c4ccc(O)cc4CC[C@H]3[C@@H]1CC[C@@H]2O | -1.16% | 1.54% | -0.611% | -0.154% | 0.663% | 2.45% | -4.69% | -0.561% | -3.66% | 1.49% |
| CCOc1cc(N)c(Cl)cc1C(=O)NCC1CN(Cc2ccc(F)cc2)CCO1 (stereo not drawn) | -0.0532% | 1.06% | 0.919% | 1.54% | 1.87% | 0.0657% | 1.23% | 0.346% | 1.9% | 1.85% |
| O=C(NC(Cc1cc(=O)[nH]c2ccccc12)C(=O)O)c1ccc(Cl)cc1 (stereo not drawn) | 0.575% | 0.0807% | -1.26% | 0.987% | 0.192% | 0.202% | -1.11% | -0.753% | 0.645% | 0.24% |
| N#CC[C@H](C1CCCC1)n1cc(-c2ncnc3[nH]ccc23)cn1 | -0.711% | -0.293% | 0.591% | -1.04% | 1.2% | -0.228% | -3.15% | -1.09% | 1.18% | -0.858% |
| CCOC(=O)C1=C(COCCN)NC(C)=C(C(=O)OC)C1c1ccccc1Cl (stereo not drawn) | 15% and 3.31% | 4.6% and -0.383% | 5.13% and -0.147% | 4.27% and -0.283% | 6.07% and -2.96% | 6.22% and 0.934% |  | 1.11% and -4.26% | 3.83% and -2% | 0.181% and 0.61% |
| Cc1nnc(C(=O)NC(C)(C)c2nc(C(=O)NCc3ccc(F)cc3)c(O)c(=O)n2C)o1 | 1.77% | -0.226% | 2.62% | 2.15% | 2.25% | -0.564% | 4.29% | -0.0786% | 2.47% | 0.152% |
| CCN(CC)CC#CCOC(=O)C(O)(c1ccccc1)C1CCCCC1 (stereo not drawn) | 7.11% and -0.14% | -0.636% and -1.02% | 8.09% and 5.01% | 1.99% and -2.12% | 4.03% and -0.183% | 1.74% and -0.191% |  | 3.76% and -2.81% | -0.8% and -5.89% | 1.45% and 2.55% |
| CN(C)CCOC(C)(c1ccccc1)c1ccccn1 (stereo not drawn) | -1.53% | -0.506% | 0.0494% | -1.25% | 0.245% | -0.355% | -1.65% | -0.218% | -0.777% | 0.1% |
| Nc1ccc(S(=O)(=O)Nc2nccs2)cc1 | -2.53% | -1.47% | -1.25% | -0.733% | -2.1% | -3.04% | 5.4% | -1.7% | -2.69% | 0.0367% |
